# Measurements published in the supplement of paper PMC8728848.
# The entries come from a sample that favours the strongest signals as a whole.
# B1: rCnSL-A (Clitocybe nebularis) (protein)
# chain: VNPNLPGPNDVFVGFRGTNNIVGAIYEKDGIKDTPLNNGADAEMGPGSYITDGLFTARIFASGSAGNNPGTTATVCKIYASGVQWRGAPKGYIPVAYFGNGPTAEQRRQTYLRTLGLPGTAIRFGNLNTNPGQGPTAPRQMVVPPGPLRSLLKASCFPAADTRLPQTLHYFEKRVDWNIITAADSQTWGH
# Legend:
# Experiment in all cases: glycan array binding signal (z-score within array); higher = stronger binding
# Conditions in all cases: glycan notation: IUPAC condensed, linker removed
# [1] = target: Fuc(a1-2)Gal
# Summary of the method: (§1)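 The Consortium for Functional Glycomics database supplied 3228 glycan arrays, of which those lacking an available protein sequence were dropped. The binding signal, a within-array Z-score, was averaged across arrays of the same protein sequence and across linkers. Negative scores can be read as non-binding.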
# [2] = target: Fuc(a1-2)Gal(b1-3)GalNAc(a1-3)[Fuc(a1-2)]Gal(b1-4)Glc
# Summary of the method: as §1
# [3] = target: Fuc(a1-2)[Gal(a1-3)]Gal(b1-4)GlcNAc(b1-3)[Fuc(a1-2)[Gal(a1-3)]Gal(b1-4)GlcNAc(b1-6)]GalNAc
# Summary of the method: as §1
# [4] = target: Fuc(a1-2)[Gal(a1-3)]Gal(b1-4)[Fuc(a1-3)]GlcNAc(b1-3)GalNAc
# Summary of the method: as §1
# [5] = target: Fuc(a1-2)[GalNAc(a1-3)]Gal(b1-3)GlcNAc(b1-6)GalNAc
# Summary of the method: as §1
# [6] = target: Fuc(a1-2)[GalNAc(a1-3)]Gal(b1-4)GlcNAc(b1-3)Gal(b1-4)GlcNAc(b1-3)Gal(b1-4)GlcNAc
# Summary of the method: as §1
# [7] = target: Fuc(a1-3)[Gal(b1-4)]GlcNAc(b1-6)GalNAc
# Summary of the method: as §1
# [8] = target: Fuc(a1-3)[GalNAc(b1-4)]GlcNAc6S
# Summary of the method: as §1
# [9] = target: Gal(a1-4)Gal(b1-4)Glc
# Summary of the method: as §1
# [10] = target: Gal(b1-3)Gal(b1-4)GlcNAc
# Summary of the method: as §1
# [11] = target: Gal(b1-3)GlcNAc(b1-3)Gal(b1-4)GlcNAc(b1-2)[Gal(b1-3)GlcNAc(b1-3)Gal(b1-4)GlcNAc(b1-6)]Man(a1-6)[Gal(b1-3)GlcNAc(b1-3)Gal(b1-4)GlcNAc(b1-2)Man(a1-3)]Man(b1-4)GlcNAc(b1-4)[Fuc(a1-6)]GlcNAc
# Summary of the method: as §1
# [12] = target: Gal(b1-3)GlcNAc(b1-3)Gal(b1-4)GlcNAc(b1-3)Gal(b1-4)GlcNAc(b1-2)[Gal(b1-3)GlcNAc(b1-3)Gal(b1-4)GlcNAc(b1-3)Gal(b1-4)GlcNAc(b1-6)]Man(a1-6)[Gal(b1-3)GlcNAc(b1-3)Gal(b1-4)GlcNAc(b1-3)Gal(b1-4)GlcNAc(b1-2)Man(a1-3)]Man(b1-4)GlcNAc(b1-4)[Fuc(a1-6)]GlcNAc
# Summary of the method: as §1
# [13] = target: Gal(b1-4)GlcNAc(b1-2)Man(a1-3)[Gal(b1-4)GlcNAc(b1-2)Man(a1-6)]Man(b1-4)GlcNAc(b1-4)GlcNAc
# Summary of the method: as §1
# [14] = target: Gal(b1-4)GlcNAc(b1-2)[Gal(b1-4)GlcNAc(b1-4)]Man(a1-3)[Gal(b1-4)GlcNAc(b1-2)Man(a1-6)]Man(b1-4)GlcNAc(b1-4)GlcNAc
# Summary of the method: as §1
# [15] = target: Gal(b1-4)GlcNAc(b1-3)Gal(b1-4)GlcNAc(b1-2)[Gal(b1-4)GlcNAc(b1-3)Gal(b1-4)GlcNAc(b1-6)]Man(a1-6)[Gal(b1-4)GlcNAc(b1-3)Gal(b1-4)GlcNAc(b1-2)Man(a1-3)]Man(b1-4)GlcNAc(b1-4)[Fuc(a1-6)]GlcNAc
# Summary of the method: as §1
# [16] = target: Gal(b1-4)GlcNAc(b1-3)Gal(b1-4)GlcNAc(b1-3)Gal(b1-4)GlcNAc(b1-2)[Gal(b1-4)GlcNAc(b1-3)Gal(b1-4)GlcNAc(b1-3)Gal(b1-4)GlcNAc(b1-6)]Man(a1-6)[Gal(b1-4)GlcNAc(b1-3)Gal(b1-4)GlcNAc(b1-3)Gal(b1-4)GlcNAc(b1-2)Man(a1-3)]Man(b1-4)GlcNAc(b1-4)[Fuc(a1-6)]GlcNAc
# Summary of the method: as §1
# [17] = target: Gal(b1-4)GlcNAc(b1-3)Gal(b1-4)GlcNAc(b1-3)Gal(b1-4)GlcNAc(b1-3)Gal(b1-4)GlcNAc(b1-2)Man(a1-3)[Gal(b1-4)GlcNAc(b1-3)Gal(b1-4)GlcNAc(b1-3)Gal(b1-4)GlcNAc(b1-3)Gal(b1-4)GlcNAc(b1-2)Man(a1-6)]Man(b1-4)GlcNAc(b1-4)GlcNAc
# Summary of the method: as §1
# [18] = target: Gal(b1-4)GlcNAc(b1-3)Gal(b1-4)GlcNAc(b1-3)Gal(b1-4)GlcNAc(b1-3)Gal(b1-4)GlcNAc(b1-2)Man(a1-3)[Gal(b1-4)GlcNAc(b1-3)Gal(b1-4)GlcNAc(b1-3)Gal(b1-4)GlcNAc(b1-3)Gal(b1-4)GlcNAc(b1-2)Man(a1-6)]Man(b1-4)GlcNAc(b1-4)[Fuc(a1-6)]GlcNAc
# Summary of the method: as §1
# [19] = target: Gal(b1-4)GlcNAc(b1-3)Gal(b1-4)GlcNAc(b1-3)Gal(b1-4)GlcNAc(b1-3)Gal(b1-4)GlcNAc(b1-2)[Gal(b1-4)GlcNAc(b1-3)Gal(b1-4)GlcNAc(b1-3)Gal(b1-4)GlcNAc(b1-3)Gal(b1-4)GlcNAc(b1-6)]Man(a1-6)[Gal(b1-4)GlcNAc(b1-3)Gal(b1-4)GlcNAc(b1-3)Gal(b1-4)GlcNAc(b1-3)Gal(b1-4)GlcNAc(b1-2)Man(a1-3)]Man(b1-4)GlcNAc(b1-4)[Fuc(a1-6)]GlcNAc
# Summary of the method: as §1
# [20] = target: Gal(b1-4)GlcNAc(b1-3)Gal(b1-4)GlcNAc(b1-3)Gal(b1-4)GlcNAc(b1-3)Gal(b1-4)GlcNAc(b1-3)Gal(b1-4)GlcNAc(b1-2)Man(a1-3)[Gal(b1-4)GlcNAc(b1-3)Gal(b1-4)GlcNAc(b1-3)Gal(b1-4)GlcNAc(b1-3)Gal(b1-4)GlcNAc(b1-3)Gal(b1-4)GlcNAc(b1-2)Man(a1-6)]Man(b1-4)GlcNAc(b1-4)GlcNAc
# Summary of the method: as §1
# [21] = target: Gal(b1-4)GlcNAc(b1-3)Gal(b1-4)GlcNAc(b1-3)Gal(b1-4)GlcNAc(b1-3)Gal(b1-4)GlcNAc(b1-3)Gal(b1-4)GlcNAc(b1-2)Man(a1-3)[Gal(b1-4)GlcNAc(b1-3)Gal(b1-4)GlcNAc(b1-3)Gal(b1-4)GlcNAc(b1-3)Gal(b1-4)GlcNAc(b1-3)Gal(b1-4)GlcNAc(b1-2)Man(a1-6)]Man(b1-4)GlcNAc(b1-4)[Fuc(a1-6)]GlcNAc
# Summary of the method: as §1
# [22] = target: Gal(b1-4)GlcNAc(b1-3)Gal(b1-4)GlcNAc(b1-3)Gal(b1-4)GlcNAc(b1-3)Gal(b1-4)GlcNAc(b1-3)Gal(b1-4)GlcNAc(b1-2)[Gal(b1-4)GlcNAc(b1-3)Gal(b1-4)GlcNAc(b1-3)Gal(b1-4)GlcNAc(b1-3)Gal(b1-4)GlcNAc(b1-3)Gal(b1-4)GlcNAc(b1-6)]Man(a1-6)[Gal(b1-4)GlcNAc(b1-3)Gal(b1-4)GlcNAc(b1-3)Gal(b1-4)GlcNAc(b1-3)Gal(b1-4)GlcNAc(b1-3)Gal(b1-4)GlcNAc(b1-2)Man(a1-3)]Man(b1-4)GlcNAc(b1-4)[Fuc(a1-6)]GlcNAc
# Summary of the method: as §1
binder,measurement,setting,value
B1,glycan array binding signal (z-score),[1],-0.225
same,glycan array binding signal (z-score),[2],-0.137
same,glycan array binding signal (z-score),[3],-0.176
same,glycan array binding signal (z-score),[4],-0.339
same,glycan array binding signal (z-score),[5],-0.306
same,glycan array binding signal (z-score),[6],-0.002
same,glycan array binding signal (z-score),[7],-0.093
same,glycan array binding signal (z-score),[8],-0.255
same,glycan array binding signal (z-score),[9],-0.211
same,glycan array binding signal (z-score),[10],-0.132
same,glycan array binding signal (z-score),[11],1.95
same,glycan array binding signal (z-score),[12],3.37
same,glycan array binding signal (z-score),[13],-0.203
same,glycan array binding signal (z-score),[14],2.67
same,glycan array binding signal (z-score),[15],3.11
same,glycan array binding signal (z-score),[16],5.46
same,glycan array binding signal (z-score),[17],8.55
same,glycan array binding signal (z-score),[18],2.68
same,glycan array binding signal (z-score),[19],10.3
same,glycan array binding signal (z-score),[20],2.36
same,glycan array binding signal (z-score),[21],5.05
same,glycan array binding signal (z-score),[22],13.6
